From PubChem BioAssay AID463173 (ICCB-Longwood Screening Facility, Harvard Medical School, 2010) come the findings set out here.

The structures appear in SMILES notation. Among all 52,000 compounds or so, about 4,300 (8.3%) were called active. No stated cut-off is given here; in the data, active means survival mostly below about 52% (no sharp cut-off); inactive means mostly above about 56%. The full list was thinned out, with actives kept by preference.

This experiment has as its system DeltatarO mutant. Description: growth inhibition of S. aureus wild type versus tarO mutant, primary screen, teichoic acid synthesis inhibitors, RN4220, OD600 (AID 463173). The settings on record: OD600, 18 h, active compounds read low, screened at 18.75 µg/mL (by protocol).
`CCOc1ccccc1NC(=O)CN(CCc1ccccc1)S(=O)(=O)c1ccc(C)cc1`: the survival was 106% (inactive). As for `COC(=O)c1c(-c2cccs2)csc1NC(=O)c1ccc(C(C)C)cc1`, the survival was 73% (inactive).

Consider `Cc1nc2nc(SCc3c(F)cccc3Cl)nn2c(C)c1Cc1ccccc1`, for which the survival is 66% (inactive). On to `CCCc1cc(=O)[nH]c(Nc2cc(Cl)cc(Cl)c2)n1`, for which the survival was 6% (active). Turning to `CCN(CC)C(=O)c1c(NC(=O)c2ccccc2F)sc2c1CCC(C(C)(C)C)C2` (stereo unspecified), the survival was -8% (active). As to `Cc1c(C(=O)Nc2ccccc2)sc2ncn(CC(=O)N3CCOCC3)c(=O)c12`, the survival was 87% (inactive). Next, `CCOC(=O)c1cccc(NC(=O)Cn2cnc3nc4c(cc3c2=O)CCCC4)c1`: 94% (inactive).

`O=S(=O)(c1ccc(C2CCCCC2)cc1)N1CCN(c2ccc(Cl)c(Cl)c2)CC1`: the survival is 54% (active). For `Cc1ccc(OC(=O)CSc2nnc(-c3ccco3)n2-c2ccccc2)cc1`, the survival is 52% (inactive).

For `Cc1ccccc1Cc1c(C)nc2nc(SCC(=O)N(C)c3ccccc3)nn2c1C`, the survival was 78% (inactive).

With `COc1ccc(-c2noc(-c3ccc(NCC4CCCO4)c([N+](=O)[O-])c3)n2)cc1` (stereo unspecified), the survival is 42% (active).

For the compound `COc1ccc2c(CNCc3ccc(Cl)cc3)c(C(=O)O)n(Cc3ccccc3C)c2c1`, the survival is 97% (inactive). As to `Cc1cc(NC(=O)CSc2nc3c([nH]c4ccccc43)c(=O)n2-c2cccc(Cl)c2)no1`, the survival is 73% (inactive). With `COc1cc2c(-c3ccccc3C)nc3c(c(C)nn3-c3ccccc3)c2cc1OC`, the survival was 35% (active). Take `Cc1ccc(-c2nc(C)c(CCNS(=O)(=O)c3ccc(F)c(C(F)(F)F)c3)s2)cc1`: the survival is -4% (active).

For the compound `CCOc1ccc(S(=O)(=O)Nc2ccc3c(c2)CCCN3S(=O)(=O)c2ccc(C)cc2)cc1`, the survival is 88% (inactive). As to `O=c1c2ccccc2n(Cc2cccc(Cl)c2)c(=O)n1Cc1ccccc1`, the survival was 124% (inactive). For the compound `COc1ccc(-c2cc(C(F)(F)F)n3nc(C(=O)NCC45CC6CC(CC(C6)C4)C5)cc3n2)cc1OC`, the survival is 137% (inactive). With `COc1ccccc1NC(=O)CSc1nc2ccccc2c(=O)n1CCC(=O)NC1CCCCC1`, the survival is 89% (inactive).

For `Clc1cccc(-c2noc3ncnc(NC4CCCCC4)c23)c1`, the survival was 68% (inactive). Next, `CC(=O)N(Cc1cccnc1)c1nc2c(C)c(C)ccc2s1`: 72% (inactive). Turning to `Cc1ccc(NC(=O)C(=O)NCC(c2cccnc2)N2CCN(c3ccccc3F)CC2)cc1Cl` (stereo unspecified), the survival was 73% (inactive).

With `CCOC(=O)c1sc2ccccc2c1S(=O)(=O)Nc1ccc(OC)c(Cl)c1`, the survival was 89% (inactive). Next, `CCc1cccc(NC(=O)C2CCCN(c3ncccn3)C2)c1` (stereo unspecified): 80% (inactive).

With `O=C(c1ccccc1)N(C(=O)c1ccccc1)c1ccccn1`, the survival was 71% (inactive).

`Cc1ccc(S(=O)(=O)NCC(c2ccc(N(C)C)cc2)N2CCc3ccccc32)cc1C` (stereo unspecified): the survival was 131% (inactive).

Consider `COc1cccc(CNC(=O)c2c(C)nn(-c3cccc(C)c3)c2-n2cccc2)c1`, for which the survival was 81% (inactive). For the compound `COc1ccc(-n2c(=O)c3ccc(C(=O)NCc4ccc(C)cc4)cc3n(CC(=O)Nc3cccc(F)c3)c2=O)cc1`, the survival was 79% (inactive). Next, `CCCCC(=O)N1CCN(c2nc3c(C)c(C)ccc3s2)CC1`: 46% (active); `CC(C)CCOc1ccc(C2N=C(N)Nc3nc4ccccc4n32)cc1` (stereo unspecified): -3% (active); `Cc1ccc(Cn2c(C(=O)O)c(CNCCc3cccs3)c3ccc(C)cc32)cc1`: 82% (inactive). For the compound `COc1ccccc1CNC(=O)Cn1nc(C)n2cccc2c1=O`, the survival was 94% (inactive). Next, `CCc1ccc(CNC(=O)c2cc3c(s2)-c2ccccc2OC3)cc1`: 61% (inactive). Take `CCN(CC)c1ccc2c(c1)OC(N)=C(C#N)C2c1cccc(F)c1` (stereo unspecified): the survival was 2% (active). Regarding `CCOC(=O)c1ccc(NC(=O)C(CC)Sc2nc3ccncc3[nH]2)cc1` (stereo unspecified), the survival is 128% (inactive).

`O=S1(=O)c2ccccc2N(Cc2ccc(Cl)cc2)c2ccccc21`: the survival is 131% (inactive). For the compound `O=S(=O)(c1ccc2nc(N3CCN(c4ccccc4)CC3)ccc2c1)N1CCCCC1`, the survival was 6% (active). To `Cc1ccc(-n2c(=O)c3c(c4cc(C)ccc4n3C)n(CC(=O)N3CCCC3)c2=O)cc1` belongs 71% (inactive); to `Cc1cccc(NC(=O)N2CC=C(c3c[nH]c4ccccc34)CC2)c1C`, 73% (inactive).

Turning to `CCN1CCCC1CNC(=O)Nc1c[nH]c2ccc(C)cc2c1=O` (stereo unspecified), the survival was 102% (inactive). In the case of `CCn1cc2c(n1)-c1c(oc(C(=O)Nc3cccc(C)c3C)c1C)CC2`, the survival is 95% (inactive).

`COc1ccc(OC)c(S(=O)(=O)NCC(c2ccco2)S(=O)(=O)c2ccccc2)c1` (stereo unspecified): the survival is 94% (inactive). In the case of `CN(C)c1ccc(-c2nc3cnccn3c2Nc2cccc(C(F)(F)F)c2)cc1`, the survival was 83% (inactive). For the compound `O=c1c2sc3ccccc3c2n(Cc2cccc(C(F)(F)F)c2)c(=O)n1-c1ccccc1`, the survival was 73% (inactive).

In the case of `COc1ccc2c(c1)cc1c(=O)n(CC(=O)NC(C)C)nc(C)n12`, the survival is 78% (inactive).

For the compound `O=C(Nc1cccnc1)Nc1c[nH]c2c(Cl)cccc2c1=O`, the survival was 89% (inactive). With `C=CCN(C(=O)c1ccc2c(c1)nnn2C)c1ccccc1`, the survival is 97% (inactive). Turning to `CCOC(=O)N1CCN(Cc2nc3cc(NC(=O)c4ccc([N+](=O)[O-])cc4)ccc3n2C(C)C)CC1`, the survival is 75% (inactive). As to `CCNS(=O)(=O)c1ccc(NC(=O)CSc2nc(-c3ccco3)cc(C(F)(F)F)n2)cc1`, the survival was 36% (active). With `Cn1nnc2c(NCc3ccccc3)ncnc21`, the survival is 32% (active). Regarding `COc1cccc(C(=O)Nc2ccc3nc(SCCOc4ccccc4)sc3c2)c1`, the survival is 75% (inactive).

In the case of `Cc1cc(C)c(-c2n[nH]c3c2C(c2ccccc2F)N(Cc2ccco2)C3=O)c(O)c1` (stereo unspecified), the survival is 2% (active). Take `CCC1/C(=N\O)CC(c2ccco2)NC1c1ccco1` (stereo unspecified): the survival is 84% (inactive). For `O=S(=O)(Nc1ccc2oc3c(c2c1)CCCC3)c1cc(Cl)ccc1Cl`, the survival is 33% (active). Regarding `Cc1cccc(NC(=O)N2CCN3CCCCC3C2)c1C` (stereo unspecified), the survival is 77% (inactive). For `Cc1ccccc1C(=O)Nc1ccc(-c2nc3ccccc3o2)cc1`, the survival is 101% (inactive). In the case of `COc1ccc(OC)c(CNC(=O)c2cc3ccc4cccnc4c3[nH]2)c1`, the survival is 112% (inactive). Regarding `O=c1c2ccccc2n(Cc2cccc(F)c2)c(=O)n1Cc1ccccc1Cl`, the survival is 29% (active). For `CCN(CC)c1ccc(C2C(C(=O)Nc3ccccc3C)=C(C)Nc3ncnn32)cc1` (stereo unspecified), the survival is 99% (inactive). Take `Cc1ccc(CNC(=O)CCC(=O)N2CC3CCCN3c3ccccc32)cc1` (stereo unspecified): the survival is 83% (inactive). For `COC(=O)c1ccccc1NC(=O)CCc1c(C)nc2cc(-c3ccc(Cl)cc3)nn2c1C`, the survival is 41% (active). On to `CCCN(CCC)C(=O)Cn1c(=O)n(-c2ccc(CC)cc2)c(=O)c2c3c(sc21)CCC3`, for which the survival was 110% (inactive). Take `Cc1cccc(N2CCN(C(c3nnnn3C3CCCC3)C(C)C)CC2)c1C` (stereo unspecified): the survival was 79% (inactive). Turning to `Cc1noc(-c2ccc(N(C)Cc3ccccc3)c([N+](=O)[O-])c2)n1`, the survival is 75% (inactive).

As for `Cc1cn(C)c(CC(=O)NCc2ccc(Cl)cc2)c1C(=O)O`, the survival is 102% (inactive).

`O=C(COc1ccccc1)Nc1sc2c(c1C(=O)Nc1ccccc1Cl)CCCCC2`: the survival was 56% (active). Take `CN(C)S(=O)(=O)N(CC(=O)NCCSc1ccc(Cl)cc1)c1ccccc1`: the survival was 50% (inactive).

As for `CC(C)c1cnc2c(c1SCC(=O)Nc1cccc(F)c1)c(=O)n(C)c(=O)n2C`, the survival is 81% (inactive). Next, `O=C(O)CCc1nnc2cnc3ccccc3n12`: 171% (inactive); `CC(C)NC(=O)C1CC(=O)N(c2ccc(Oc3ccccc3)cc2)C1` (stereo unspecified): 87% (inactive). In the case of `Cc1ccc(S(=O)(=O)c2nc(-c3cccs3)oc2SCc2ccc(F)cc2)cc1`, the survival is 62% (inactive). To `COc1ccc(OC)c(NC(=O)C(C)n2nc(C)c3c(C)n(-c4ccccc4)nc3c2=O)c1` (stereo unspecified) belongs 93% (inactive); to `CCN(CCCNC(=O)Cn1ncc2c([nH]c3ccc(C)cc32)c1=O)c1ccccc1`, 115% (inactive). In the case of `COc1ccc(NC(=O)c2ccc3c(SCC(=O)O)c4c(nc3c2)CCCC4)c(OC)c1`, the survival is 55% (inactive). As for `COc1ccc(C2=NN(C(=O)CCC(=O)O)C(c3ccccc3F)C2)cc1OC` (stereo unspecified), the survival was 89% (inactive). Turning to `CCOc1cc(C(=O)OCc2cc(=O)n3c(C)csc3n2)cc(OCC)c1OCC`, the survival was -1% (active). Regarding `CSc1nc2sc3c(c2c(=O)n1-c1ccccc1C)CCCC3`, the survival is 97% (inactive). On to `COc1cccc(NC(=O)Cn2c(=O)n(CC(=O)NCc3ccc(C)cc3)c(=O)c3sccc32)c1`, for which the survival was 77% (inactive). In the case of `Cc1ccc(CN(C(=O)COc2ccc([N+](=O)[O-])cc2)c2ccccn2)o1`, the survival is 62% (active). For the compound `O=c1[nH]cnc2scc(-c3ccsc3)c12`, the survival is 104% (inactive). Consider `CCn1c(=O)c2cc(C(=O)Nc3cc(F)ccc3F)sc2c2ccccc21`, for which the survival was 96% (inactive). As to `Cc1ccc(CCNC(=O)C2CCCN(c3nnc(C)c4c(C)n(-c5ccccc5)nc34)C2)cc1` (stereo unspecified), the survival was 80% (inactive). In the case of `COc1cc2ncc3c(-c4ccccc4)nn(-c4ccc(C)cc4)c3c2cc1OC`, the survival is 47% (active). As for `Cc1nc(-c2cccnc2)sc1CCNS(=O)(=O)c1ccc(F)cc1`, the survival is 75% (inactive).

Regarding `COc1cccc(NC(=O)Cn2c(=O)n(-c3cccc(OC)c3)c(=O)c3sc4ccccc4c32)c1`, the survival is 65% (inactive).

`Cc1ccc(NC(=O)c2nc(S(=O)(=O)Cc3ccc(F)cc3)ncc2Cl)cc1C`: the survival is 84% (inactive). As to `COc1ccc(C)cc1NC(=O)c1nnn(Cc2cccc(Br)c2)c1N`, the survival is 87% (inactive). To `O=C(O)CSc1c[nH]c2ccccc12` belongs 84% (inactive); to `COc1ccc(S(=O)(=O)Nc2cccc(-c3ccc(N4CCOCC4)nn3)c2)cc1F`, 88% (inactive). Turning to `O=C(Cn1ncc2c3ccccc3n(Cc3cccc(Cl)c3)c2c1=O)NCCC1=CCCCC1`, the survival was 90% (inactive). Take `CCc1cccc(CC)c1NS(=O)(=O)c1ccc2c(c1)CCN2C(=O)C1CC1`: the survival is 90% (inactive).
